Screening data: PubChem, several laboratories
BoNT-F LC inh: BoNT F light chain protease inhibition; Multiplex microsphere protease cleavage assay, flow cytometry; inhibition, % at 10 µM; hit rate 0.22% among 360,000; AID 588497; in the data active means inhibition above about 35%, passing the limit was not always enough; inconclusive means no clear call, values can overlap the other calls; further: plate controls were buffer without enzyme for full effect and enzyme alone for no effect
BoNT A protease: blocks Botulinum neurotoxin A light chain protease; multiplex microsphere protease substrate cleavage, flow cytometry; inhibition, % at 10 µM; hit rate 0.17% among 360,000; further: plate controls were buffer without enzyme for full effect and enzyme alone for no effect
Autofluor counter: counter-screen for toxin protease inhibitors: compound fluorescence; compound autofluorescence counterscreen, microsphere flow cytometry; stronger effect = higher value; fluorescence intensity (concentration not given with the values); hit rate 3.1% among 360,000; in the data active means fluorescence intensity above about 16000; inconclusive means no clear call, values can overlap the other calls
Anthrax LF prot: inhibitors of Bacillus anthracis lethal factor protease | multiplex microsphere protease cleavage assay, LF | P15917 | inhibition, % at 10 µM | hit rate 0.12% among 360,000; further: plate controls were buffer without enzyme for full effect and enzyme alone for no effect
BJeLR viability: BJeLR cell viability loss. BJeLR (HRASV12) viability, CellTiter-Glo ATP luminescence, 48 h. inhibition, % (no concentration beside the values). hit rate 0.17% among 300,000. AID 1554; in the data active means inhibition above about 50%; inconclusive means no clear call, values can overlap the other calls
* marks the source's active call; other numbers are inactive results; ? = inconclusive; / = no result shown. The list is not random: actives were taken first. Their share in the collection is about 3.5%. Unless noted, no stated cut-off is given here; in the data, active means inhibition above about 30%; inconclusive means no clear call, values can overlap the other calls; inactive means below that.

SMILES | BoNT-F LC inh | BoNT A protease | Autofluor counter | Anthrax LF prot | BJeLR viability
N#Cc1nc(-c2ccccc2F)oc1NCc1ccccc1 | -10 | -1 | 5810 | 3 | 0
Cc1nc2c(OCc3ccc(OC(F)F)cc3)cccn2c1N(C)C(=O)CCC1CCCC1 | -4 | -1 | 3757 | -8 | /
COc1ccccc1NCC(=O)N/N=C/c1cccnc1 | -3 | -3 | 23032* | -2 | 0
CCOC(=O)c1ccc(NC(=O)Nc2c(C)n(C)n(-c3ccccc3)c2=O)cc1 | 3 | 0 | 5938 | -2 | -3
CC(OC(=O)C1CCCO1)C(=O)NC1CCCC1 (configuration not stated) | -2 | 1 | 19071* | 0 | -4
COc1ccccc1OCCNC1CCCC1 | 2 | 0 | 21707* | 3 | 2
Cc1nc2c(OCc3ccc(F)c(F)c3)cccn2c1N(C)C(=O)CCC1CCCC1 | -4 | 0 | 4143 | -8 | /
Cc1c(NC(=O)c2cccc(NC(=O)Cc3c(F)cccc3Cl)c2)c(=O)n(-c2ccccc2)n1C | -2 | 0 | 2960 | -3 | /
Cc1ccc2[nH]c3c(N4CCN(Cc5ccccc5)CC4)ncnc3c2c1 | -9 | 0 | 4166 | -2 | 7
CC1CCN(CC(=O)NCc2ccccc2)CC1 | -1 | 0 | 22476* | 0 | 1
O=c1c2ccccc2nnn1Cc1ccc(Br)cc1 | -2 | -1 | 4408 | 3 | -3
Cc1oc2ccccc2c1-c1cn2c(n1)SCC2 | -5 | ? | 23992* | -5 | 6
Cc1ccccc1Nc1nc(N)nc(CN(C)c2ccccc2)n1 | -16 | 1 | 4389 | -1 | 8
O=C(/C=C/c1ccc([N+](=O)[O-])cc1)NCCN1C(=O)S/C(=C\c2ccc(F)cc2)C1=O | -5 | 0 | 4460 | 0 | 0
COc1ccc(S(=O)(=O)NC(Cc2cnc[nH]2)C(=O)O)cc1 (configuration not stated) | 3 | 1 | 2134 | -1 | -8
COC(=O)C(Cc1cnc[nH]1)NC(=O)C1CCC(=O)N1 (configuration not stated) | 3 | ? | 22414* | -3 | -2
CCCCOC(=O)Nc1ccc(S(=O)(=O)Nn2cnnc2)cc1 | -20 | ? | 29599* | -5 | 8
C[C@@H]1CN([C@H](C)CO)S(=O)(=O)c2ccc(C#Cc3ccccc3F)cc2O[C@@H]1CN(C)C(=O)Cc1ccccc1 | -2 | 0 | 3499 | -1 | /
CCN(CC)CCCN(Cc1cc2cc3c(cc2[nH]c1=O)OCO3)C(=S)NCCCN(C)C | ? | 3 | 4190 | 0 | -2
CCC(=O)Nc1nc(-c2ccccc2)ns1 | 2 | 2 | 21302* | -2 | -2
COc1cc(=O)[nH]c(SCc2c(F)c(F)c(F)c(F)c2F)n1 | 3 | 2 | 18910* | 2 | -3
O=S(=O)(Cc1ccccc1)N1CCCCC1 | -8 | 1 | 3305 | -6 | -13
O=[N+]([O-])c1c(NCCCO)cc(Sc2nc3ccccc3s2)c2nonc12 | 2 | ? | 23409* | -2 | -3
COC(=O)C[C@](O)(CCCC(C)(C)O)C(=O)O[C@@H]1C(OC)=C[C@]23CCCN2CCc2cc4c(cc2[C@H]13)OCO4 | / | / | / | / | 92*
CC1=NN(c2ccccc2)C(c2ccco2)C1 (configuration not stated) | -9 | -1 | 2925 | -4 | /
SMILES | BoNT-F LC inh | BoNT A protease | Autofluor counter | Anthrax LF prot | BJeLR viability
O=c1ccccn1Cc1c(Cl)cccc1Cl | 4 | ? | 23028* | -1 | -14
CN1CCN(C(=O)CN(C)S(=O)(=O)c2ccc3ccccc3c2)CC1 | 1 | 1 | 4023 | 4 | 2
Cc1cc(Br)cn2ccnc12 | -4 | -4 | 22557* | 0 | -10
CCCOc1ccccc1NC(=O)CC1Nc2ccccc2NC1=O (configuration not stated) | -8 | -5 | 21938* | -2 | /
CC(=O)/C(N=Nc1cc2c(c([N+](=O)[O-])c1C)C(C)(C)CC2(C)C)=C(\C)O | / | / | / | / | 2
CCNC(=S)NNC(=O)c1cc(-c2cccc(OC)c2)nc2ccccc12 | 0 | 0 | 2082 | -1 | 10
O=C(CSC(=S)N1CCCCC1)Nc1nc(-c2ccccc2)c(-c2ccccc2)o1 | 2 | 1 | 21247* | -10 | 0
CCc1nc(SCC(=O)c2ccc3c(c2)OCCO3)c2ccccc2n1 | 0 | 1 | 22675* | -2 | -14
C=CCNc1nc(-c2ccc(OC)cc2OC)cs1 | 1 | ? | 21095* | -3 | 2
COc1ccc2c(c1)CCc1c(C(=O)NCc3ccco3)noc1-2 | -3 | ? | 24173* | -4 | -16
Cc1ccc2c(CC(=O)N3CCN(c4ccccc4)CC3)coc2c1 | -4 | 0 | 4498 | -4 | -31
Cc1ccc(/C=C2/C(=O)ON=C2c2ccccc2)o1 | -8 | -1 | 5996 | 4 | 51*
COc1ccc(-c2nnnn2C)cc1S(=O)(=O)NCCc1ccccc1 | 3 | ? | 19418* | 2 | -11
CC(C)(C)NC(=O)CSc1nc(O)cc(=O)n1-c1ccccc1 | 0 | 1 | 6655 | 2 | 12
Cc1oc(-c2ccccc2F)nc1CN1CCC(C(=O)NCc2cccs2)CC1 | 0 | 1 | 21985* | -2 | -1
CCOc1ccc(OCCCC(=O)O)cc1 | -1 | 0 | 20482* | -2 | -3
CCC(C)(C(=O)NC1CCCCC1)N(CC1CCCO1)C(=O)Cc1cccs1 (configuration not stated) | -3 | 0 | 3992 | -7 | 7
Nn1c(SCc2ccc(F)cc2)nnc1-c1ccncc1 | 55* | 8 | 3272 | ? | 0
OC[C@@H]1CN(Cc2cccc(C(F)(F)F)c2)C[C@H](n2cnc3c(NCc4ccc(F)cc4)ncnc32)O1 | 3 | 0 | 2919 | -2 | /
O=C(NC(CO)(CO)CO)c1coc(=O)c(Br)c1 | -2 | -1 | 17123* | -2 | 3
CC1CC(O)C2C3(C)CCCC2(COC3=O)C12CCC1(CCOC1=O)O2 (configuration not stated) | -8 | 0 | 4132 | -5 | /
CCn1c(CC(=O)Nc2ccc(C)cc2)nnc1SCC(=O)NCCc1ccccc1 | -7 | -5 | 24526* | -1 | -7
Oc1ccccc1C1=Nc2ncnn2C(c2ccccc2)C1 (configuration not stated) | -4 | -1 | 16346* | -10 | -3
O=C(OCc1ccccc1)N1CCC2CC1c1cc(N3CCCCC3)ccc12 (configuration not stated) | -5 | -1 | 3596 | -13 | /
O=C(CCN1C(=O)c2ccccc2C1=O)NCCC1=CCCCC1 | 8 | 8 | 20662* | -16 | -5
Clc1ccc(-n2c(SC/C=C/c3ccccc3)nnc2-c2cccnc2)cc1 | 10 | 1 | 9553 | -1 | 1
Cn1c(Cl)nc2c1c(=O)n(Cc1cccc(Br)c1)c(=O)n2C | -1 | 0 | 20509* | 0 | /
CN(C)/C(CN1CCN(C=O)CC1)=C1\N=C(c2ccccc2)OC1=O | 1 | 1 | 23334* | 2 | 4
